Bioassay records (PubChem BioAssay)
Most compounds without a hit are left out; they make up all but 3.3% or so of the library.
ERb coact inh = inhibitors of ERβ-SRC1 coactivator interaction, primary screen, biochemical, TR-FRET, ERβ LBD, SRC-1 peptide; Estrogen receptor beta (Homo sapiens), Q92731; TR-FRET ER-beta LBD / SRC1-Cy5 peptide binding; receptor agonist-loaded with 1 µM estradiol; actives 1.3% (n = 86,000); inhibition, % at 25.6 µM; AID 633, 2007;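 active = compounds whose percent inhibition of the receptor-coactivator binding signal exceeds about 50% in the single-dose screen, limit read from the data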;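 note: 0% = receptor plus peptide wells without compound and 100% = peptide-only wells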
FAK blocker = FAK kinase inhibitors, primary screen, biochemical | actives 0.84% (n = 97,000) | Focal adhesion kinase 1 (Homo sapiens), Q05397 | inhibition, %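 (tested at 7 µM)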 | AID 727, 2007 | biochemical FAK kinase activity assay; in the data active = inhibition above about 19%;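 note: 0% = DMSO and 100% = reference compound high control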
ERa coact pot = enhancers of ERα–SRC-1 coactivator binding, primary screen, biochemical, TR-FRET, ERα LBD, low estradiol. AID 639, 2007. actives 1.3% (n = 86,000). coactivator binding (% of control), % at 25.6 µM. Estrogen receptor (Homo sapiens), P03372. TR-FRET ERalpha-LBD/SRC-Cy5 coactivator binding, 2 h; 100 = basal binding, no effect; in the data active = activity above about 200%;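 note: binding measured in presence of low estradiol as agonist stimulus; 0% = peptide alone without receptor and 100% = receptor with peptide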
ERa SRC1 inh = ERα–SRC-1 coactivator interaction inhibitors, primary screen, biochemical, TR-FRET, ERα LBD, estradiol-bound. Estrogen receptor (Homo sapiens), P03372. TR-FRET ER-alpha LBD / SRC-1 peptide. inhibition, % at 25.6 µM. actives 1.7% (n = 86,000); in the data active = inhibition above about 50%;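 note: 0% = receptor plus peptide control and 100% = peptide only without receptor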
Smad3 FoxH1 inh = Smad3/FoxH1 peptide binding inhibitors, primary screen, biochemical, TR-FRET | inhibition, % at 25 µM | actives 0.29% (n = 88,000) | Mothers against decapentaplegic homolog 3 (Homo sapiens), P84022 | TR-FRET Smad3/Dy647-FoxH1 peptide binding, europium anti-His;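 active = compounds that reduce the energy-transfer binding signal between the protein and its labelled peptide by more than half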;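 note: 0% = Smad3 plus labelled peptide maximal FRET and 100% = peptide-only background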
Target sequence (P84022 whole entry, looked up): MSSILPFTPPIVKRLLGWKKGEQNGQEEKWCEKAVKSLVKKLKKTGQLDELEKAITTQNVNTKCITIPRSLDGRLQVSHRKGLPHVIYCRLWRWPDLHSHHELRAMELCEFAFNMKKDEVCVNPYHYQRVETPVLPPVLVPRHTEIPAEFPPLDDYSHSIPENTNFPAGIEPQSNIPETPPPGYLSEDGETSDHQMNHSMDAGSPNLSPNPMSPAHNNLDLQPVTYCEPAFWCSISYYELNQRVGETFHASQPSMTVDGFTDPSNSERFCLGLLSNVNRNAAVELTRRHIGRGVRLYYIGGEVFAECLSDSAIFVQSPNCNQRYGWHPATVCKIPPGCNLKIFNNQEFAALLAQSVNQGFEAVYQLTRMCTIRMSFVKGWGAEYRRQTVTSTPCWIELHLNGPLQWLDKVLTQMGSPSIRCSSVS
Active calls of the source: *; x = not tested or not shown; [ ] = remark or other dose.

SMILES | ERb coact inh | FAK blocker | ERa coact pot | ERa SRC1 inh | Smad3 FoxH1 inh
Oc1ccccc1-c1nnc(SCCN2CCOCC2)n1Cc1ccccc1 | 59.4* | 5.8 | 86.4 | 25.7 | 13.7
Cc1cccc2cc3ccc4ccccc4c3cc12 | x | x | x | x | 5.3
O=C(NCCCn1ccnc1)C(Cc1ccc([N+](=O)[O-])cc1)N1C(=O)c2ccccc2C1=O (stereo not given) | -10.0 | 1.6 | 113.7 | -9.3 | 3.6
COCCCNC(=O)Cn1nnc(-c2ccc(NC(=O)c3ccc(F)cc3)cc2)n1 | 45.9 | x | 257.9*[fluorescence artefact?] | 48.4 | 1.0
COc1ccc(C)c2sc(NC(=O)C3=COCCO3)nc12 | -3.9 | 4.4 | 103.6 | 92.8*[fluorescence artefact?] | -3.3
NCCC1([N+](=O)[O-])CCNCC1 | x | x | x | x | 15.8
COc1ccccc1CN(Cc1nc2ccccc2c(=O)[nH]1)S(=O)(=O)c1ccc2ccccc2c1 | 19.7 | 4.4 | 279.6* | 24.7 | 0.4
O=C(Cc1cccs1)Nc1nnc(COc2ccccc2)s1 | 36.9 | 0.6 | 76.3 | 55.7* | 8.6
N#Cc1cc2c(=O)n3ccccc3nc2n(CCCn2ccnc2)c1=N | 56.5* | 5.0 | 61.2 | 35.2 | 3.5
CC1CCN(CC(=O)N2c3ccccc3Sc3cc4ccccc4cc32)CC1 | x | x | x | x | 1.8
O=c1c2c(nc3cc(-c4ccccc4)[nH]n13)CCC2 | -10.4 | 0.1 | 101.0 | 2.8 | 11.7
COc1ccc(CCNC(=O)c2c(-c3ccccc3)noc2C)cc1OC | -1.2 | x | 124.4 | 4.6 | 17.4
Cc1cc(C)cc(OCC(=O)Nc2cccc(C(=O)O)c2)c1 | -1.0 | -2.3 | 103.5 | 1.3 | 7.6
O=C(NCc1ccccc1)c1ccc(=O)[nH]n1 | -4.6 | x | 113.9 | 0.5 | -2.0
CCOc1ccc(-c2nnn(CC(=O)Nc3ccccc3OC)n2)cc1OCC | 21.7 | -0.4 | 142.7 | 34.1 | -2.4
Cc1ccc2c(c1)c1c3n2CCN(C(=O)C2CC2)C3CCC1 (stereo not given) | -1.5 | 4.2 | 97.9 | 2.2 | 11.3
CN(C)c1ccc(-c2nnc(-c3ccc(S(=O)(=O)C(F)F)cc3)o2)cc1 | 23.7 | 3.3 | 241.1* | 54.6*[fluorescence artefact?] | 2.6
Cc1ccc(-n2ncc3c(NCc4ccco4)ncnc32)c(C)c1 | 21.1 | x | 85.8 | 9.6 | 7.2
COc1ccc(C(c2nnnn2Cc2cccs2)N2CCN(c3ccccc3F)CC2)cc1 (stereo not given) | -0.5 | 8.2 | 108.9 | 2.0 | 15.6
Cc1cc2ccccc2n1CCNC(=O)c1ccc(S(=O)(=O)N2CCOCC2)cc1 | 31.0 | x | 97.9 | 70.0*[fluorescence artefact?] | 7.2
O=C(Cc1cn2ccsc2n1)OCc1ccccc1 | 0.4 | -1.9 | 118.5 | 4.4 | 2.6
N#CCSc1nnc2sc3ccccc3n12 | 9.1 | 0.2 | 65.5 | 87.0*[fluorescence artefact?] | -6.2
O=C1c2ccccc2C(=O)c2c1ccc(C(=O)O)c2-c1ccc2ccccc2c1 | x | x | x | x | 10.0
CN(Cc1ccccc1)S(=O)(=O)c1ccc(S(=O)(=O)N2CCN(CCC#N)CC2)cc1 | -7.9 | 2.4 | 110.4 | 0.4 | 3.7
C[C@@H](CS(=O)(=O)Cc1ccccc1)C(N)=O | x | x | x | x | 1.7
SMILES | ERb coact inh | FAK blocker | ERa coact pot | ERa SRC1 inh | Smad3 FoxH1 inh
Cc1cc(=O)oc2cc(O)c(CN(C)CC(=O)O)cc12 | x | x | x | x | -12.4
CCOc1ccccc1C(=O)Nc1ccc2nc(N3CCN(c4ncccn4)CC3)cc(C)c2c1 | 35.1 | 10.7 | 303.4*[fluorescence artefact?] | 73.3* | -17.3
CCC(=O)Nc1ccc(S(=O)(=O)Nc2cccnc2)cc1 | 77.5*[fluorescence artefact?] | -0.5 | 107.3 | -4.3 | -13.5
Cc1ccc(-c2nnc3n2N=C(c2ccc(Br)cc2)CS3)cc1 | 29.6 | 12.3 | 94.5 | 65.8* | 9.0
COc1cccc(C(=O)Nc2ccc3nc(N4CCN(c5ncccn5)CC4)cc(C)c3c2)c1OC | x | 14.6 | x | x | x
CCOC(=O)c1cn(-c2ccccc2)nc1-c1cccnc1 | 0.3 | x | 103.2 | 6.3 | 1.8
Nc1ccc2nc(-c3cccs3)[nH]c2c1 | 56.3*[fluorescence artefact?] | 0.9 | 71.6 | 43.2 | 10.3
C=CCn1cnc2c(c1=O)c1nc3ccccc3nc1n2/N=C/c1cccc(OC)c1OC | -1.1 | x | 65.9 | 85.2*[fluorescence artefact?] | 5.0
O=C(Cn1c(=O)oc2cc(S(=O)(=O)N3CCCC3)ccc21)Nc1ccc(C(F)(F)F)cc1 | 2.9 | 14.1 | 144.0 | 69.3*[fluorescence artefact?] | 0.0
O=C(CSc1nnc(-c2cccs2)n1-c1cccc(Cl)c1)c1cccc2c1OCCO2 | 9.4 | -3.2 | 258.6* | 11.4 | -13.2
Nc1ccc2nc(-c3ccc(N)c(Cl)c3)[nH]c2c1 | 54.1*[fluorescence artefact?] | 4.0 | 26.6 | 92.5*[fluorescence artefact?] | 7.2
Cc1ccc(-n2nnnc2SCC(=O)Nc2ccc3c(c2)COC3=O)cc1C | 48.0 | 0.8 | 149.6 | 72.9* | -34.8
COc1ccc(-c2cc([C@H](O)[C@@H]3CCCCN3)c3ccccc3n2)cc1 | x | x | x | x | 12.5
CCOC(=O)/C(C#N)=C1/SC(CC)C(=O)N1c1ccc(Br)cc1 (stereo not given) | -1.8 | 2.4 | 97.8 | -3.9 | 1.8
Cc1cnc(C(=O)OCC(=O)c2csc(N3CCCCC3)n2)cn1 | 57.1* | 8.5 | 51.5 | 54.1*[fluorescence artefact?] | 1.6
Cc1nc(C)c(C(=O)Nc2nc3c(C)cccc3s2)o1 | 90.7*[fluorescence artefact?] | 18.4 | 26.4 | 91.6*[fluorescence artefact?] | 4.4
Cc1ccc(S(=O)(=O)NNC(=O)c2cc3cc4ccccc4nc3s2)cc1 | x | 8.2 | x | x | x
O[C@@H](COc1cccc2ccccc12)CN1CCOCC1 | x | x | x | x | -4.5
O=C(Cn1c(=O)oc2cc(S(=O)(=O)N3CCCC3)ccc21)NC1CCCc2ccccc21 (stereo not given) | 66.6*[fluorescence artefact?] | x | 36.1 | 88.8*[fluorescence artefact?] | 3.6
Cc1ccc(C)c(/C(O)=C2/C(=O)C(=O)N(CCN3CCOCC3)C2c2ccco2)c1 (stereo not given) | 50.9* | 2.8 | 80.5 | 45.7 | 15.2
c1cncc(-c2nc(Oc3ccc(-c4nnco4)cc3)c3c4c(sc3n2)CCCC4)c1 | 5.1 | x | 258.3*[fluorescence artefact?] | 18.3 | -4.7
CCCSc1nc2c(cnn2-c2ccccc2)c(=O)[nH]1 | 13.4 | x | 201.1* | -5.6 | -2.8
CCc1nc(NCc2ccco2)c2oc3ccccc3c2n1 | -11.7 | 23.1* | 84.6 | -20.4 | -4.8
CCC(CC)C(=O)NCc1ccc2c(c1)cc(C)n2C | x | 2.1 | x | x | x
Cc1cc(C)cc(OCC(=O)Nc2nonc2NC(=O)COc2cc(C)cc(C)c2)c1 | 38.1 | 0.0 | 38.0 | 82.0*[fluorescence artefact?] | -0.9
CSc1ncc2c(n1)-c1cc(C)ccc1SC2 | 38.0 | 5.5 | 39.1 | 97.5* | -3.0
CC(C)(C)c1cc2c(O)c(c1)Cc1cc(C(C)(C)C)cc(c1O)Cc1cc(C(C)(C)C)cc(c1O)Cc1cc(C(C)(C)C)cc(c1O)Cc1cc(C(C)(C)C)cc(c1O)Cc1cc(C(C)(C)C)cc(c1O)Cc1cc(C(C)(C)C)cc(c1O)Cc1cc(C(C)(C)C)cc(c1O)C2 | x | x | x | x | 15.7
Cc1cc(S(=O)(=O)Nc2ccccc2C(=O)O)ccc1Cl | -8.1 | -2.7 | 123.2 | 1.5 | 0.2
COc1cccc(-c2nnc3sc(-c4cccs4)nn23)c1 | 7.7 | x | 251.4* | 16.5 | -88.6
